# Screening results (PubChem BioAssay)
# Compounds with a hit are over-represented: about 21% of the library has one in this group of screens.
# Shiga toxin inh: Shiga toxin inhibition | AID 2315 | inhibition, % at 38.7 µM | Vero cells, Shiga toxin protein synthesis inhibition reporter | 290,000 compounds, 9.2% hits; in the data active = inhibition mostly above about 28%, no sharp cut-off; inactive = mostly below about 43%; also: 0% is about no effect
# CHX counter: affects cycloheximide protein synthesis inhibition readout, counter-screen; cell reporter, cycloheximide protein synthesis inhibition counterscreen; max response, %; 300,000 compounds, 12% hits; AID 2314; in the data active = max response mostly above about 13%, no sharp cut-off; inactive = mostly below about 14%; also: read at 38.3 µM for the half of the compounds with a filed dose; 0% is about no effect
# HCMV antiviral: inhibitors of human cytomegalovirus | HFF cells, HCMV-luciferase reporter, 72 h; active compounds read low | activity change, negative = inhibition, % at 57.5 µM | 410,000 compounds, 4.5% hits; in the data active = activity change below about -60%; inconclusive = no clear call, values can overlap the other calls; inactive = above about -39%; also: % is scaled to controls: 0 for no effect and ±100 for the full control effect
#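 Two-dose cell screen: HFF monolayers treated with compounds and infected with luciferase-expressing HCMV at 1 PFU/cell, 72 h at 37C, then lysed for luciferase measurement.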
# Pf growth 96h: P. falciparum growth inhibition at 96 hour, primary screen for plastid delayed-death inhibitors. P. falciparum luciferase reporter growth, 96 h. Potency, µM (series often up to 28.7 µM), for the others: at the top dose activity change, negative = inhibition, hits mostly inhibitors. 320,000 compounds, 6.9% hits. AID 504834; also: potency is read from the fitted curve at half-maximal effect; % is scaled to controls: 0 for no effect and ±100 for the full control effect
#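 Erythrocytes infected with luciferase-expressing P. falciparum were dispensed at 2% hematocrit and 0.05% parasitemia (final), then incubated with compounds 96 hours at 37 C in 5% CO2. Luminescence after detection reagent addition reported growth.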
# Pf growth 48h: inhibits P. falciparum growth in the first generation, 48 h; P. falciparum luciferase growth in erythrocytes, 48 h; Potency, µM (highest dose often 28.7 µM), without a hit: at the highest dose activity change, negative = inhibition, usual class: inhibitors; 310,000 compounds, 5.9% hits; AID 504832; also: potency is read from the fitted curve at half-maximal effect; % is scaled to controls: 0 for no effect and ±100 for the full control effect
#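 Read-out is firefly luciferase luminescence from an integrated reporter in P. falciparum, so falling signal marks reduced parasite growth. Infected erythrocytes were at 2% hematocrit and 0.1% parasitemia (final) in Albumax-supplemented RPMI 1640.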
# HCV inhibitor: HCV inhibition; Potency, µM (titrated, usually from 41.8 µM), inactives show at the top dose activity change, negative = inhibition, usual class: inhibitors; AID 651820; Huh7.5.1 HCVcc-Cre infection, luciferase reporter, 44 h; 340,000 compounds, 3.4% hits; also: potency is read from the fitted curve at half-maximal effect; % is scaled to controls: 0 for no effect and ±100 for the full control effect
#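 Whole-lifecycle infectious HCVcc-Cre system; cells 1,000/well, compound then virus (~0.5 moi) added 4 h after plating, 44 h culture. Luciferase read 15 sec following 15 min substrate incubation, room temp.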
# The depositor's hits bear a star; i = inactive; ? = inconclusive; . = no result shown; [ ] = another dose, or the depositor's remark. Unless noted, calls follow the shape of the dose curve; as a rule, active = well fitted inhibition curve with a large enough effect; inconclusive = small, poorly fitted or top-dose-only effect, or another doubt; inactive = no such curve, though single readings can be large or run the other way.
SMILES,Shiga toxin inh,CHX counter,HCMV antiviral,Pf growth 96h,Pf growth 48h,HCV inhibitor
O=C(NCC(=O)N1CCCC1)c1ccccc1F,53*,20,2,89%,58%,3%
CN1CCC(N(C)C(=S)NCCc2ccccc2)CC1,22,16,?,25%,-3%,8%
COc1cccc(N2CCN(C(=O)c3[nH]c(C)c(C(C)=O)c3C)CC2)c1,-12,-5,62,42%,16%,?
c1ccn2cc(-c3ccc4c(c3)OCO4)cc2c1,48,8,0,1%,?,-10%
Clc1nc(Nc2ccc(N3CCOCC3)cc2)c2ccccc2n1,3,11,-72*,17%,-5%,?
COc1ccc(CN=Cc2c(O)[nH]c3ccccc23)cc1,25*,27*,-9,1%,31%,4%
COc1ccc(C2C(=O)N(C3CCCCCC3)CC(=O)N2Cc2ccc(C)cc2)cc1 (configuration not stated),.,.,-11,.,.,.
CC1CCN(S(=O)(=O)c2ccc(NC(=O)c3ccco3)cc2)CC1,-4,-4,-30,10%,3.7µM*,-8%
Cc1cccc(C(=O)OCC(=O)Nc2c(C)n(C)n(-c3ccccc3)c2=O)c1,.,.,-27,?,-27%,37%
COc1ccc(CCN(/C=C2\Sc3ccccc3C2=O)C(C)=O)cc1OC,91,42*,90,38%,100%,9%
O=C(O)C(=O)Nc1ncn[nH]1,.,.,5,.,.,.
Cc1ccc([N+](=O)[O-])cc1NC(=O)c1cccnc1,-12,-4,49,10µM*,-4%,12%
O=C1CC(c2ccccc2Cl)c2c(sc3c(=O)[nH]c(CCl)nc23)N1 (configuration not stated),-1,-1,.,?,-17%,.
CCOc1cc(-c2noc(N)c2C(=O)OC)cc(OCC)c1OCC,-20,-5,42,12µM*,-14%,?
COc1ccccc1N1CCN(/N=C/c2ccc([N+](=O)[O-])cc2)CC1,13,21*,60,10µM*,34%,11µM*
CC(C)(C)c1nc(SCC(=O)NCc2ccco2)c2ccccc2n1,-1,-4,-88*,?,-7%,?
O=C(O)Cc1c(Cl)ccc(Cl)c1Cl,-14,-2,.,.,.,.
O=C(/C=C/c1ccc2c(c1)OCO2)Nc1c(C(=O)O)[nH]c2ccccc12,55*,50*,135,i,8%,2%
O=C(CSc1n[nH]c(-c2ccc(Br)cc2)n1)NC1CCCC1,.,.,-35,.,.,?
Cc1ccc(NC(=O)CNCc2cccs2)c(Br)c1,67*,35*,25,7%,7%,-17%
CCCN(C(=O)Cn1c(=O)oc2cc(Cl)ccc21)c1ccc(C(C)C)cc1,.,.,-29,.,.,.
CCOC(=O)c1c(C)c(-c2ccccc2)n(CC(=O)NCc2cccc(OC)c2)c1C,.,.,-6,.,.,.
CCn1c(SCc2ccccc2)nc2c1c(=O)[nH]c(=O)n2C,-20,1,44,-21%,-19%,1%
CC(OC(=O)CCN1C(=O)C2CC=CCC2C1=O)C(=O)Nc1cccc(C#N)c1 (configuration not stated),.,.,-33,21%,-27%,-25%
CCn1cc(S(=O)(=O)c2ccc(OC)cc2)c(=O)c2cc(F)c(N3CCN(C)CC3)cc21,-10,-6,-35,8.3µM*,4%,0%
SMILES,Shiga toxin inh,CHX counter,HCMV antiviral,Pf growth 96h,Pf growth 48h,HCV inhibitor
Cc1ccc(N2C(=O)CC3(CCCC3)CC2=O)cc1,10,17*,-10,66%,43%,17%
O=C(COc1ccccc1)Nc1cccc(-c2nc3ccccc3[nH]2)c1,39,22*,28,0%,4%,-5%
COc1cc2nc(CN(C)Cc3ccc(OC)c(OC)c3OC)[nH]c(=O)c2cc1OC,37*,11*,52,-1%,58%,-10%
COc1cc(-c2nc3n(c(=O)c2C#N)CCS3)cc(OC)c1OC,-16,-3,19,0.66µM*,?,-6%
CCc1nc2ccc(C)cc2c(C(=O)Oc2cccc3cccnc23)c1C,-10,5,-14,-21%,?,?
COc1cccc(NC(=O)CSc2nc3c(sc4ccccc43)c(=O)n2CCN(C)C)c1,-12,-8,57,?,?,?
Cc1cc(-n2nc(C)cc2C)n2nc(C)c(-c3ccc(Cl)cc3)c2n1,-14,-3,0,.,5%,0%
Cc1ccc(NC(=O)CSCc2cc(=O)c3ccccc3[nH]2)c(C)c1,.,.,-6,.,.,.
Cc1ccc(CC(=O)NCc2ccc(F)cc2)cc1,28,11*,-18,-26%,10%,8%
C=C1c2cc3c(cc2NC(=S)N1Cc1ccccc1)OCO3,-3,12,-33,?,12µM*,?
CCOC(=O)/C=C/[C@H](CCCCOCc1ccccc1)NC(=O)C(F)(F)F,.,.,9,.,.,.
Cc1ccc(Nc2c([N+](=O)[O-])c(=O)n(C)c3ccccc23)cc1,-3,-2,-11,1.7µM*,-19%,-10%
Cc1ccc(S(=O)(=O)N(C)CCCC(=O)Nc2ccc(F)cc2)cc1,40,5,4,-20%,-8%,?
Cc1ccccc1N1C(=O)C(Cl)=C(N2CCN(c3ccccc3)CC2)C1=O,-8,1,-34,3.7µM*,0%,7%
Cc1cccc(N(CC(=O)Nc2ccccc2-c2ccccc2)S(=O)(=O)c2ccccc2)c1C,15,7,-61*,8%,8.3µM*,?
CC(C)Cn1cnc2sc3c(c2c1=N)CCCC3,33,6,-11,.,.,-15%
CC(C)c1ccc2c(c1)C1Cc3ccccc3C1N2 (configuration not stated),42*,56*,-20,?,?,?
O=C(Cn1c(=O)n(Cc2ccc3c(c2)OCO3)c(=O)c2oc3ccccc3c21)Nc1ccccc1,.,.,-21,.,.,.
CCc1nc(SCC(=O)N2CCN(c3ccccc3)CC2)c2c(=O)n(C)c(=O)n(C)c2n1,-1,8,.,4%,41%,.
COc1ccc(-c2cn3cc(C(F)(F)F)cc(Cl)c3n2)cc1,80*,56*,302,67%,33%,?
CC(=O)c1cccc(NC(=O)C(OC(=O)c2ccccc2NS(=O)(=O)c2cccs2)c2ccccc2)c1 (configuration not stated),19,9,-75*,?,?,1%
COC(=O)C1=C(C)N(Cc2ccccc2)C(=NCc2ccccc2)N[C@H]1c1cccc(F)c1,-6,-4,-26,9.3µM*,?,?
Cc1cccc(NC(=O)Cn2cc(C(=O)C3CCCCC3)c3ccccc32)c1C,.,.,-93*,.,.,.
Cc1ccccc1C(=O)N1CCN(c2ccc(NC(=O)c3ccco3)cc2Cl)CC1,-3,4,10,1%,3.3µM*,11µM*
